Screening data (PubChem BioAssay)
In the library only some 5.5% were active in any assay of this set; here they are far more common.
Giardia killer: Giardia lamblia killing. actives 0.15% (n = 340,000). Giardia lamblia trophozoite viability. activity change, % at 7.66 µM, hits read low; in the data active = activity change below about -80%; inconclusive = between about -30% and that limit;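 also: parasites exposed to compound for two days anaerobically before the ATP read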
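Giardia lamblia trophozoites (100 cells/well) were incubated with compounds for 48 h at 37 deg C under anaerobic conditions. Viability was read as ATP content by one-step luminescence after 15-30 min at room temperature.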
Sfp PPTase inh: blocks B. subtilis Sfp PPTase activity; Biochemical Sfp PPTase activity, qHTS; Potency, µM, usual class: inhibitors; actives 3.5% (n = 310,000); Q9F4F7;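 also: the enzyme is Sfp with the accession as filed and its product quenches rhodamine fluorescence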
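Buffer: 50 mM Hepes-Na pH 7.6, 10 mM MgCl2, 0.01% Nonidet P-40, 0.01% BSA. Enzyme 15 nM, pre-exposed to compound 15 min; substrates then added and fluorescence change tracked over 30 min.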
Coupling enz: inhibits coupling enzyme system, counter-screen for aldolase hits | activity change, negative = inhibition, % at 58.2 µM, hits read low | coupling enzyme system counterscreen, AmpLite Red fluorescence | actives 0.67% (n = 290,000) | AID 2472; in the data active = activity change below about -30%
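Compounds tested against the coupling enzymes alone at 57.5 uM final; readout was AmpLite Red fluorescence (525/598 nm) after 20 min at RT.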
ELG1 repair inh: inhibitors of ELG1-dependent DNA repair in HEK293T cells | HEK293T ELG1-luciferase reporter, luminescence, 16 h; DNA damage induced by 5-fluorouridine | Potency, µM (titrated, usually from 46.1 µM), actives largely listed as inhibitors | actives 2.3% (n = 330,000) | AID 504467; also: nearly all actives have a fitted effect of over 55% in size
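DMSO vehicle served as the neutral condition. Each well held 2,000 cells given 5-fluorouridine plus compound; after 16 hr at 37 °C/5% CO2, ONE-Glo was added and luciferase measured 30 min later.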
ELG1 FLuc counter: luciferase inhibition in cell-free luciferin readout for ELG1 hits. shares compounds with ELG1 repair inh. cell-free firefly luciferase luminescence counter-screen, ViewLux. Potency, µM (highest dose often 46.1 µM), actives largely listed as inhibitors. actives 3% (n = 350)
ELG1-Luc inh: inhibits ELG1-dependent DNA repair in HEK293T cells, confirmed; shares compounds with ELG1 repair inh; HEK293T ELG1-luciferase levels, luminescence; cells co-treated with 5-fluorouridine; Potency, µM (series often up to 46.1 µM), hits mostly inhibitors; actives 68% (n = 670); AID 624248; also: nearly all actives have a fitted effect of over 55% in size
Target sequence (Q96QE3 whole entry, looked up): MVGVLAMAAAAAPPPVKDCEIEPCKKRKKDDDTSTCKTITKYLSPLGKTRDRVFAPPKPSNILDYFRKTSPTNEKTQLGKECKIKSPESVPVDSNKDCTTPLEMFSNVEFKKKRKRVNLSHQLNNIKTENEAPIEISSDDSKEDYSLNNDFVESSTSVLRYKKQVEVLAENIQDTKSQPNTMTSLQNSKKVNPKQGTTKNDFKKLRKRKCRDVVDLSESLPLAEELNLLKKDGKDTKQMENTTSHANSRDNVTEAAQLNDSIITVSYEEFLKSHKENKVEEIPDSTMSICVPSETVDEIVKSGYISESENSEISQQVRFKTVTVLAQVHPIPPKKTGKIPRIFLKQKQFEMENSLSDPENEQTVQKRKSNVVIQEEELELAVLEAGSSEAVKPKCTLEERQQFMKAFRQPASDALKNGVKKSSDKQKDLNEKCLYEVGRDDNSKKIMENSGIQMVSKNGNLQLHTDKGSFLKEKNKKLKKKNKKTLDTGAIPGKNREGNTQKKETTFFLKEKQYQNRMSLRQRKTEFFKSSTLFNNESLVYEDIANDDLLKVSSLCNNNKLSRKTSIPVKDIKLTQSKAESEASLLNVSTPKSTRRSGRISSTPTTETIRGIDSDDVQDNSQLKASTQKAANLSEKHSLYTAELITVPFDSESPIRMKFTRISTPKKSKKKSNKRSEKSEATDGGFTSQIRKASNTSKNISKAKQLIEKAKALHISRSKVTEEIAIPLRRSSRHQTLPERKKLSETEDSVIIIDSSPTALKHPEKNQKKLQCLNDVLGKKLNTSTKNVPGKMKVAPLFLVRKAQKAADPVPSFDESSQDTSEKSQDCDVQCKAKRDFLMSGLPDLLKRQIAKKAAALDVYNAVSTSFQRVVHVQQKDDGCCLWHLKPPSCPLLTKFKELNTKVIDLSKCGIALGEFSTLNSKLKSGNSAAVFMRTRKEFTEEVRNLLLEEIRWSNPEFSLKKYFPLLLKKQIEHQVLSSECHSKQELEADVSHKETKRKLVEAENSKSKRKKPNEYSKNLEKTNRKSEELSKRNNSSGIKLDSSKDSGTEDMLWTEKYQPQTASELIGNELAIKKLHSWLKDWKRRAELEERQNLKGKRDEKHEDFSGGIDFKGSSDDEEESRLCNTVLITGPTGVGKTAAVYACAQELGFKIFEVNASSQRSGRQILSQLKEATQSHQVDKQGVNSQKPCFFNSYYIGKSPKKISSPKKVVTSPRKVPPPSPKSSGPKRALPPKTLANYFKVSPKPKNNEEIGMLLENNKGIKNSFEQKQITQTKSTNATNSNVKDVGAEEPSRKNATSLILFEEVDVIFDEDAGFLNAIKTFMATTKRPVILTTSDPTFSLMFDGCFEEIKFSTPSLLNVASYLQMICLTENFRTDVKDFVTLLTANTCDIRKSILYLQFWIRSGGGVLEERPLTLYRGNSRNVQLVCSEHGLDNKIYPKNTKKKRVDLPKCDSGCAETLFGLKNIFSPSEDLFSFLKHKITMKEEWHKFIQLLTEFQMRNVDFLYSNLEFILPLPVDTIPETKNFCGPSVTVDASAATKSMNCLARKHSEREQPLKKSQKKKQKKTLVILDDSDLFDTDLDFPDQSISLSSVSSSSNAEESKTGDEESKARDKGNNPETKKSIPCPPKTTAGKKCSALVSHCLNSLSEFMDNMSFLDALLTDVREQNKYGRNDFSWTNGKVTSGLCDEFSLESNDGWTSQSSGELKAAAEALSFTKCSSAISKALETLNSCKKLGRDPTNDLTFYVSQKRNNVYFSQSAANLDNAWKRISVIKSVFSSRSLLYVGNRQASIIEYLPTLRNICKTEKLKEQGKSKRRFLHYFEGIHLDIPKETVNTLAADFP
ELG1 MMS Luc: inhibits ELG1-dependent repair under MMS stimulation in HEK293T cells. HEK293T luciferase-tagged ELG1 level, MMS stimulated. Potency, µM (titrated, usually from 46.1 µM), most hits filed as inhibitors. actives 53% (n = 670). shares compounds with ELG1 repair inh; also: nearly all actives have a fitted effect of over 60% in size
ELG1 5FU viab: confirmation of ELG1 repair inhibitors: viability with 5FU; shares compounds with ELG1 repair inh; cell viability with 5-FU, ELG1-dependent repair; Potency, µM (highest dose often 46.1 µM), actives largely listed as cytotoxic; 670 tested, under 10 active; AID 624250;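 also: ELG1-luc HEK293T cells cotreated with 5-fluorouridine at 10 µM final; viability measured 16 h after compound addition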
ELG1 MMS cell: confirmation of ELG1 repair inhibitors: viability with MMS | Potency, µM (doses to about 46.1 µM), actives largely listed as cytotoxic | shares compounds with ELG1 repair inh | actives 33% (n = 670) | Cell viability with MMS, ELG1-dependent DNA repair;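 also: ELG1-luc HEK293T cells co-treated with 10 µM MMS; viability read 16 h after compound addition; nearly all actives have a fitted effect of over 60% in size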
Cell viab unstim: unstimulated viability counter-screen for ELG1 repair hits. shares compounds with ELG1 repair inh. cell viability counter-screen, unstimulated, luminescence. Potency, µM (doses to about 45.9 µM), most hits filed as cytotoxic. actives 8% (n = 900). AID 624252;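 also: compound exposure lasted 16 hours before reading; nearly all actives have a fitted effect of over 55% in size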
FLuc biochem: counter-screen for ELG1 repair inhibitors: firefly luciferase inhibition | shares compounds with ELG1 repair inh | purified firefly luciferase, luminescence counter-screen | Potency, µM (doses to about 57.5 µM), most hits filed as inhibitors | actives 10% (n = 350) | AID 624253
Of the large screens only hits and unclear results are named; the others gave an inactive call (follow-up assays come after a bar, where shown). Unless noted, calls follow the shape of the dose curve; as a rule, active = well fitted curve in the direction sought with a large enough effect; inconclusive = small, poorly fitted or top-dose-only effect, or another doubt; inactive = no such curve, though single readings can be large; an effect the other way counts as inactive or inconclusive.

COCCCn1c(=NC(=O)c2ccncc2)c(C#N)cc2c(=O)n3cccc(C)c3nc21	none
COc1ccc(/C=C/c2cnc3ccccc3n2)cc1OC	none (no result: Giardia killer, Sfp PPTase inh, Coupling enz, ELG1 repair inh) | ELG1 FLuc counter inactive | Cell viab unstim inactive | FLuc biochem 0.21µM
CN1CCN2c3ccccc3CC3(C(=O)OC(C)(C)OC3=O)C2C1 (configuration not stated)	none (no result: Sfp PPTase inh, Coupling enz, ELG1 repair inh)
Cn1c(=O)c2c(nc(Oc3ccc4ccccc4c3)n2C)n(C)c1=O	ELG1 repair inh 4.1µM | ELG1-Luc inh 8.9µM | ELG1 MMS Luc 13µM | ELG1 5FU viab inconclusive | ELG1 MMS cell inconclusive | Cell viab unstim inactive
COc1ccc(NC(=O)N(C)C[C@H]2Oc3ccc(NC(=O)Nc4c(C)noc4C)cc3C(=O)N([C@H](C)CO)C[C@@H]2C)cc1	none (no result: Sfp PPTase inh, Coupling enz)
COc1ccc(Oc2ncc3ncc(=O)n(Cc4cccs4)c3n2)cc1	none (no result: Giardia killer, ELG1 repair inh)
COc1ccccc1-c1cc(NCc2ccccc2)ncn1	none (no result: Giardia killer, ELG1 repair inh)
Cn1c2ccccc2c2nnc(SCCOc3ccccc3)nc21	none (no result: Sfp PPTase inh, Coupling enz, ELG1 repair inh)
COc1ccc(C(=O)Nc2cnn(Cc3c(F)cccc3Cl)c2)cc1OC	ELG1 repair inh inconclusive | ELG1-Luc inh inactive | ELG1 MMS Luc inactive | ELG1 5FU viab inconclusive | ELG1 MMS cell inactive | Cell viab unstim inactive
COc1cc(/C=N/N2CCN(c3ccccc3OC)CC2)ccc1OC(C)=O	ELG1 repair inh inconclusive
COc1ccc(NC(=O)c2sc3nc(N4CCOCC4)c4c(c3c2N)CC(C)(C)OC4)cc1	ELG1 repair inh 0.41µM | ELG1 FLuc counter inactive | ELG1-Luc inh 0.35µM | ELG1 MMS Luc inactive | ELG1 5FU viab inconclusive | ELG1 MMS cell inactive | Cell viab unstim inactive | FLuc biochem inactive
COc1ccc(S(=O)(=O)Nc2cccc3cccnc23)c([N+](=O)[O-])c1	none (no result: Sfp PPTase inh, Coupling enz, ELG1 repair inh) | Cell viab unstim inconclusive
CN(CC1CCCO1)S(=O)(=O)c1ccc(C(=O)Nc2nc3cc4c(cc3s2)OCO4)cc1 (configuration not stated)	ELG1 repair inh 2.6µM | ELG1-Luc inh 4.4µM | ELG1 MMS Luc 1.1µM | ELG1 5FU viab inactive | ELG1 MMS cell 1.1µM | Cell viab unstim inconclusive
CCn1nc(C(=O)Nc2nc(-c3ccccn3)cs2)c2ccccc2c1=O	ELG1 repair inh 4.1µM (no result: Sfp PPTase inh, Coupling enz) | ELG1-Luc inh 4.4µM | ELG1 MMS Luc 7.9µM | ELG1 5FU viab inactive | ELG1 MMS cell 13µM | Cell viab unstim inconclusive
CCN(CC(=O)Nc1c(F)cccc1F)C(=O)c1nc2nc(C)cc(C)n2n1	none (no result: Sfp PPTase inh, Coupling enz)
COc1ccc(CCC(=O)OCC(=O)NCc2ccc(OC)c(OC)c2)cc1OC	ELG1 repair inh inconclusive (no result: Sfp PPTase inh, Coupling enz)
Cc1ccc(S(=O)(=O)N2CCCCC2c2cccnc2)c(C)c1C (configuration not stated)	ELG1 repair inh 0.82µM | ELG1 FLuc counter inactive | ELG1-Luc inh 0.014µM | ELG1 MMS Luc 14µM | ELG1 5FU viab inactive | ELG1 MMS cell 20µM | Cell viab unstim inconclusive | FLuc biochem inactive
CC(Sc1nccn1C)C(=O)Nc1ccccc1 (configuration not stated)	none
CC(C)Nc1ncnc2ccc(Br)cc12	ELG1 repair inh 2.31µM | ELG1-Luc inh 3.53µM | ELG1 MMS Luc 7.91µM | ELG1 5FU viab inactive | ELG1 MMS cell 9.96µM | Cell viab unstim inconclusive
